Source: PubChem BioAssay AID1159580 (chemical genetic matrix, 2015)
“And” between values parts separate entries of the source, which are not always exact repeats. Equal values may be shown once. Among all 5,500 compounds or so, about 2,000 (36%) were called active. Roughly 18% stayed inconclusive and do not appear here. The list shows a part of the results. Values without a mark were called inactive. No stated cut-off is given here; in the data, active means normalized growth mostly below about 0.91 (no sharp cut-off); inconclusive means no clear call, values can overlap the other calls; inactive means mostly above about 0.92.

Assay: chemical genetic growth profiling, strain panel (AID 1159580);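 further: tested at 20 µM; growth read once vehicle control cultures reached saturation at 30 °C; 1 = growth at the plate median or of vehicle wells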
Settings: S. cerevisiae deletion strains, growth OD

## COc1cc2ccc(=O)oc2c2ccoc12
Locus YAL021C, strain ccr4, stronger effect = lower value
  normalized growth: 0.941
Locus YAL026C, strain drs2, stronger effect = lower value
  normalized growth: 0.859 (active)
Locus YAL030W, strain snc1, stronger effect = lower value
  normalized growth: 0.982
Locus YBL061C, strain skt5, stronger effect = lower value
  normalized growth: 0.999
Locus YBR009C, strain hhf1, stronger effect = lower value
  normalized growth: 0.777 (active)
Locus YBR021W, strain FUR4, stronger effect = lower value
  normalized growth: 1.04
Locus YBR023C, strain chs3, stronger effect = lower value
  normalized growth: 0.932
Locus YBR171W, strain sec66, stronger effect = lower value
  normalized growth: 0.984
Locus YBR229C, strain ROT2, stronger effect = lower value
  normalized growth: 0.998
Locus YBR231C, strain swc5, stronger effect = lower value
  normalized growth: 0.733 (active)
Locus YBR279W, strain paf1, stronger effect = lower value
  normalized growth: 0.99
Locus YCL011C, strain gbp2, stronger effect = lower value
  normalized growth: 0.823 (active)
Locus YCL016C, strain dcc1, stronger effect = lower value
  normalized growth: 0.828 (active)
Locus YCL029C, strain bik1, stronger effect = lower value
  normalized growth: 0.982
Locus YCL069W, strain vba3, stronger effect = lower value
  normalized growth: 0.915 (active)
Locus YCR088W, strain abp1, stronger effect = lower value
  normalized growth: 1.01
Locus YDL005C, strain med2, stronger effect = lower value
  normalized growth: 0.994
Locus YDL035C, strain GPR1, stronger effect = lower value
  normalized growth: 0.971
Locus YDL040C, strain nat1, stronger effect = lower value
  normalized growth: 1
Locus YDL074C, strain BRE1, stronger effect = lower value
  normalized growth: 0.85
Locus YDL101C, strain DUN1, stronger effect = lower value
  normalized growth: 0.94
Locus YDL134C, strain PPH21, stronger effect = lower value
  normalized growth: 0.964
Locus YDL185W, strain tfp1, stronger effect = lower value
  normalized growth: 0.937
Locus YDL192W, strain arf1, stronger effect = lower value
  normalized growth: 0.955
Locus YDR001C, strain nth1, stronger effect = lower value
  normalized growth: 0.994
Locus YDR069C, strain doa4, stronger effect = lower value
  normalized growth: 0.905
Locus YDR101C, strain arx1, stronger effect = lower value
  normalized growth: 0.985
Locus YDR137W, strain rgp1, stronger effect = lower value
  normalized growth: 1.03
Locus YDR159W, strain sac3, stronger effect = lower value
  normalized growth: 0.829 (active)
Locus YDR162C, strain NBP2, stronger effect = lower value
  normalized growth: 0.974
Locus YDR195W, strain ref2
  normalized growth: 1.3 [resistant] (active)
Locus YDR297W, strain sur2, stronger effect = lower value
  normalized growth: 0.903 (active)
Locus YDR318W, strain mcm21, stronger effect = lower value
  normalized growth: 0.965
Locus YDR334W, strain swr1, stronger effect = lower value
  normalized growth: 0.772 (active)
Locus YDR335W, strain msn5, stronger effect = lower value
  normalized growth: 0.896 (active)
Locus YDR388W, stronger effect = lower value
  normalized growth: 1
Locus YDR392W, strain spt3, stronger effect = lower value
  normalized growth: 0.665 (active)
Locus YDR502C, strain sam2, stronger effect = lower value
  normalized growth: 0.958
Locus YEL003W, strain gim4, stronger effect = lower value
  normalized growth: 0.818 (active)
Locus YEL037C, strain rad23, stronger effect = lower value
  normalized growth: 0.957
Locus YEL061C, strain CIN8 (second series), stronger effect = lower value
  normalized growth: 0.99
Locus YER015W, strain faa2, stronger effect = lower value
  normalized growth: 0.92 (active)
Locus YER016W, strain bim1, stronger effect = lower value
  normalized growth: 1
Locus YER110C, stronger effect = lower value
  normalized growth: 0.975
Locus YER111C, strain swi4, stronger effect = lower value
  normalized growth: 1
Locus YER155C, strain BEM2 (second series), stronger effect = lower value
  normalized growth: 0.731 (active)
Locus YER155C, strain BEM2, stronger effect = lower value
  normalized growth: 1.02
Locus YER167W, strain BCK2, stronger effect = lower value
  normalized growth: 1.01
Locus YFR010W, strain ubp6, stronger effect = lower value
  normalized growth: 0.915
Locus YGL078C, strain dbp3, stronger effect = lower value
  normalized growth: 0.967
Locus YGL086W, strain mad1, stronger effect = lower value
  normalized growth: 0.969
Locus YGL167C, strain pmr1, stronger effect = lower value
  normalized growth: 0.998
Locus YGL173C, strain kem1, stronger effect = lower value
  normalized growth: 0.862 (active)
Locus YGL227W, strain vid30, stronger effect = lower value
  normalized growth: 0.999
Locus YGL240W, strain doc1, stronger effect = lower value
  normalized growth: 0.692 (active)
Locus YGL248W, strain PDE1, stronger effect = lower value
  normalized growth: 0.952
Locus YGL253W, strain hxk2, stronger effect = lower value
  normalized growth: 0.892 (active)
Locus YGR078C, strain PAC10, stronger effect = lower value
  normalized growth: 0.977
Locus YGR135W, strain pre9, stronger effect = lower value
  normalized growth: 0.893 (active)
Locus YGR252W, strain gcn5, stronger effect = lower value
  normalized growth: 0.76 (active)
Locus YHR013C, strain ard1, stronger effect = lower value
  normalized growth: 0.953
Locus YHR027C, strain rpn1, stronger effect = lower value
  normalized growth: 0.881 (active)
Locus YHR030C, strain SLT2, stronger effect = lower value
  normalized growth: 1 and 0.986
Locus YHR079C, strain IRE1 (second series), stronger effect = lower value
  normalized growth: 0.961
Locus YHR079C, strain IRE1, stronger effect = lower value
  normalized growth: 1.02
Locus YHR094C, strain hxt1, stronger effect = lower value
  normalized growth: 0.996
Locus YHR129C, strain ARP1, stronger effect = lower value
  normalized growth: 1
Locus YHR142W, strain chs7, stronger effect = lower value
  normalized growth: 0.838 (active)
Locus YHR200W, strain rpn10, stronger effect = lower value
  normalized growth: 0.899 (active)
Locus YIL066C, strain RNR3, stronger effect = lower value
  normalized growth: 1
Locus YIL073C, strain SPO22, stronger effect = lower value
  normalized growth: 0.957
Locus YIL125W, strain kgd1, stronger effect = lower value
  normalized growth: 1.01
Locus YIR030C, strain dcg1, stronger effect = lower value
  normalized growth: 0.993
Locus YJL092W, strain hpr5, stronger effect = lower value
  normalized growth: 0.973
Locus YJL095W, strain BCK1 (second series), stronger effect = lower value
  normalized growth: 0.937
Locus YJL095W, strain BCK1, stronger effect = lower value
  normalized growth: 0.906 and 0.992
Locus YJL115W, strain asf1, stronger effect = lower value
  normalized growth: 0.883 (active)
Locus YJL129C, strain trk1, stronger effect = lower value
  normalized growth: 1.14 [resistant] (active)
Locus YJL134W, strain LCB3, stronger effect = lower value
  normalized growth: 1
Locus YJL154C, strain vps35, stronger effect = lower value
  normalized growth: 0.996
Locus YJL164C, strain tpk1, stronger effect = lower value
  normalized growth: 0.902 (active)
Locus YJL166W, strain qcr8, stronger effect = lower value
  normalized growth: 0.826 (active)
Locus YJL168C, strain set2, stronger effect = lower value
  normalized growth: 0.983
Locus YJL187C, strain SWE1 (second series), stronger effect = lower value
  normalized growth: 0.98
Locus YJR043C, strain POL32, stronger effect = lower value
  normalized growth: 0.921
